Each structure is given as a SMILES string. About 79,000 compounds went through this panel and 15% of them were active in at least one assay; those are over-represented in the sample as a whole. Unmarked numbers belong to inactive results. Activity calls are given as the source filed them. No stated cut-off is given here; in the data, active means growth inhibition above about 70%; inactive means the rest.

The nature of test [1]: NCI Yeast Anticancer Drug Screen. Data for the rad50 strain (AID 155).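 Further: 0% = growth of vehicle-only cultures of the same strain.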 Particulars: S. cerevisiae rad50 strain growth inhibition, stronger effect = higher value. In short, it runs like this: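 Relative growth inhibition (compound vs vehicle) was measured in yeast with a defined repair-gene alteration.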
Test [2] in a line: NCI Yeast Anticancer Drug Screen. Data for the mec2-1 strain (AID 157). Particulars: S. cerevisiae mec2-1 strain, stronger effect = higher value. An outline of the steps: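 Compounds were applied to mec2-1 yeast cells. Their growth was then compared with that of vehicle-treated cultures to give growth inhibition.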
Test [3] can be described thus: NCI Yeast Anticancer Drug Screen. Data for the sgs1 mgt1 strain (AID 161).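 Further: 0% = growth of cultures given vehicle only.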 Particulars: S. cerevisiae sgs1 mgt1 strain, stronger effect = higher value. In short, it runs like this: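 Compounds are added to genetically altered yeast, and growth is compared with cultures given vehicle alone to give percent inhibition.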
Test [4] in a line: NCI Yeast Anticancer Drug Screen. Data for the cln2 rad14 strain (AID 165).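 Further: 0% = growth equal to vehicle treated cultures.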 Particulars: S. cerevisiae cln2 rad14 strain, stronger effect = higher value. An outline of the steps: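 Strain: cln2 rad14 yeast, altered in cell cycle control and DNA damage repair. Read-out: growth inhibition vs vehicle.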
Test [5] in a line: NCI Yeast Anticancer Drug Screen. Data for the bub3 strain (AID 167). Particulars: S. cerevisiae bub3 mutant strain, stronger effect = higher value. An outline of the steps: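 Screening used yeast with an engineered genetic alteration affecting cell cycle control. Compound-exposed cultures were compared with vehicle cultures, and reduced growth was taken as inhibition.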
Test [6] can be described thus: NCI Yeast Anticancer Drug Screen. Data for the mlh1 rad18 strain (AID 175). Particulars: S. cerevisiae mlh1 rad18 strain growth inhibition, stronger effect = higher value. In short, it runs like this: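 A repair-deficient yeast strain is exposed to test compound, and growth is scored relative to vehicle-treated controls.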
Setting [7] is: at 5.0 µM (retest, dose inferred, filed as 0.5).
Setting [8] is: at 50.0 µM (retest, dose inferred, filed as 5.0).

Take `[C-]#[O+].[C-]#[O+].[C-]#[O+].[C-]#[O+].[C-]#[O+].[Mo+2].[Mo+4].[c-]1[c-][c-][cH-][c-]1.[c-]1[c-][c-][cH-][c-]1.c1ccc([PH+](CC[PH+](c2ccccc2)c2ccccc2)c2ccccc2)cc1`: the growth inhibition in test [1] (setting [7]) is 82% (active); in test [1] (setting [8]) it was 98% (active); in test [1] (at 50.0 µM), 90.5% (active); in test [2] (setting [7]) it was 73% (active); in test [2] (setting [8]), 99% (active); in test [2] (at 50.0 µM) it was 93% (active). Moreover, the growth inhibition was 91% (active) in test [3] (setting [7]); 98% (active) in test [3] (setting [8]); 92.3% (active) in test [3] (at 50.0 µM); 60% in test [4] (setting [7]); 98% (active) in test [4] (setting [8]); 92% (active) in test [4] (at 50.0 µM). The growth inhibition was 84% (active) in test [5] (setting [7]); 98% (active) in test [5] (setting [8]); 92.3% (active) in test [5] (at 50.0 µM); 79% (active) in test [6] (setting [7]); 98% (active) in test [6] (setting [8]); 90.5% (active) in test [6] (at 50.0 µM).

`c1ccc(C(c2ccccc2)c2cccnc2)cc1`: the growth inhibition in test [1] (setting [7]) was 61%; in test [1] (setting [8]), 97% (active); in test [1] (at 50.0 µM), 89.2% (active); in test [2] (setting [7]), 59%; in test [2] (setting [8]) it was 98% (active); in test [2] (at 50.0 µM), 91.2% (active). Besides, the growth inhibition in test [3] (setting [7]) is 16%; in test [3] (setting [8]) it was 98% (active); in test [3] (at 50.0 µM) it was 91.6% (active); in test [4] (setting [7]) it was 55%; in test [4] (setting [8]), 97% (active); in test [4] (at 50.0 µM) it was 88.9% (active). The growth inhibition in test [5] (setting [7]) was 52%; in test [5] (setting [8]), 98% (active); in test [5] (at 50.0 µM), 91.7% (active); in test [6] (setting [7]) it was 54%; in test [6] (setting [8]) it was 100% (active); in test [6] (at 50.0 µM) it was 90.8% (active).

For `COc1ccc(O)c(/C=C/[N+](=O)[O-])c1`, the growth inhibition in test [1] (setting [7]) was 16%; in test [1] (setting [8]) it was 99% (active); in test [1] (at 50.0 µM), 99.4% (active); in test [2] (setting [7]) it was -1%; in test [2] (setting [8]) it was 99% (active); in test [2] (at 50.0 µM), 98.8% (active). The growth inhibition in test [3] (setting [7]) was 20%; in test [3] (setting [8]) it was 99% (active); in test [3] (at 50.0 µM) it was 99.1% (active); in test [4] (setting [7]), 5%; in test [4] (setting [8]) it was 98% (active); in test [4] (at 50.0 µM), 99.2% (active). For the same compound, the growth inhibition is 41% in test [5] (setting [7]); 99% (active) in test [5] (setting [8]); 99.3% (active) in test [5] (at 50.0 µM); 21% in test [6] (setting [7]); 99% (active) in test [6] (setting [8]); 98.9% (active) in test [6] (at 50.0 µM).

As to `C=CCc1cc(Cl)ccc1OC(=O)N(C)C`, the growth inhibition was 5% in test [1] (setting [7]); -2% in test [1] (setting [8]); -7.75% in test [1] (at 50.0 µM); 5% in test [2] (setting [7]); -4% in test [2] (setting [8]); 3.45% in test [2] (at 50.0 µM). Moreover, the growth inhibition in test [3] (setting [7]) was 5%; in test [3] (setting [8]), -2%; in test [3] (at 50.0 µM), -6.55%; in test [4] (setting [7]) it was 6%; in test [4] (setting [8]), -1%; in test [4] (at 50.0 µM), -19.3%. The growth inhibition was 0% in test [5] (setting [7]); -21% in test [5] (setting [8]); -11.8% in test [5] (at 50.0 µM); 0% in test [6] (setting [7]); -1% in test [6] (setting [8]); 31.8% in test [6] (at 50.0 µM).

For `C[CH2][Sn]1([CH2]C)[O]S(=O)(=O)[O]1`, the growth inhibition in test [1] (setting [7]) is 15%; in test [1] (setting [8]), 77% (active); in test [1] (at 50.0 µM), 70.2% (active); in test [2] (setting [7]), 12%; in test [2] (setting [8]) it was 95% (active); in test [2] (at 50.0 µM), 76.5% (active). Moreover, the growth inhibition in test [3] (setting [7]) is 12%; in test [3] (setting [8]), 93% (active); in test [3] (at 50.0 µM), 25.4%; in test [4] (setting [7]), 22%; in test [4] (setting [8]), 56%; in test [4] (at 50.0 µM) it was 60.2%. Besides, the growth inhibition in test [5] (setting [7]) is 13%; in test [5] (setting [8]) it was 92% (active); in test [5] (at 50.0 µM), 45.1%; in test [6] (setting [7]) it was 12%; in test [6] (setting [8]), 88% (active); in test [6] (at 50.0 µM) it was 53.9%.

Regarding `C[CH2][Sn]1([CH2]C)[O]C2C(OC)OC3COC(c4ccccc4)OC3C2[O]1` (configuration not stated), the growth inhibition in test [1] (setting [7]) was 77% (active); in test [1] (setting [8]) it was 80% (active); in test [1] (at 50.0 µM), 18.4%; in test [2] (setting [7]), 42%; in test [2] (setting [8]) it was 70% (active); in test [2] (at 50.0 µM), 61.2%. Moreover, the growth inhibition in test [3] (setting [7]) was 67%; in test [3] (setting [8]), 77% (active); in test [3] (at 50.0 µM) it was -9.95%; in test [4] (setting [7]), 68%; in test [4] (setting [8]) it was 40%; in test [4] (at 50.0 µM), -21.4%. Besides, the growth inhibition in test [5] (setting [7]) is 69%; in test [5] (setting [8]), 40%; in test [5] (at 50.0 µM) it was 71.8% (active); in test [6] (setting [7]), 53%; in test [6] (setting [8]), 54%; in test [6] (at 50.0 µM), -16.1%.

Consider `CCOP(=O)(OCC)/C(C#N)=C/c1cccc(F)c1`, for which the growth inhibition in test [1] (setting [7]) is -9%; in test [1] (setting [8]), 45%; in test [1] (at 50.0 µM), 73.8% (active); in test [2] (setting [7]) it was -11%; in test [2] (setting [8]), 23%; in test [2] (at 50.0 µM) it was 59.3%. The growth inhibition is -2% in test [3] (setting [7]); 36% in test [3] (setting [8]); 64.8% in test [3] (at 50.0 µM); 17% in test [4] (setting [7]); 33% in test [4] (setting [8]); 25.4% in test [4] (at 50.0 µM). The growth inhibition in test [5] (setting [7]) was -12%; in test [5] (setting [8]), 56%; in test [5] (at 50.0 µM), 51.1%; in test [6] (setting [7]), -1%; in test [6] (setting [8]) it was 69%; in test [6] (at 50.0 µM), 68.9%.

For `Cc1cc(N(CCCl)CCCl)ccc1CN1CCCN(Cc2ccc(N(CCCl)CCCl)cc2C)C1c1ccc(N(CCCl)CCCl)cc1`, the growth inhibition was 11% in test [1] (setting [7]); 97% (active) in test [1] (setting [8]); 66.2% in test [1] (at 50.0 µM); 1% in test [2] (setting [7]); 99% (active) in test [2] (setting [8]); 21.6% in test [2] (at 50.0 µM). Further, the growth inhibition in test [3] (setting [7]) is 3%; in test [3] (setting [8]), 98% (active); in test [3] (at 50.0 µM), 86.8% (active); in test [4] (setting [7]), -3%; in test [4] (setting [8]), 98% (active); in test [4] (at 50.0 µM) it was 21.4%. The growth inhibition was 5% in test [5] (setting [7]); 88% (active) in test [5] (setting [8]); 30.8% in test [5] (at 50.0 µM); 33% in test [6] (setting [7]); 97% (active) in test [6] (setting [8]); 97.2% (active) in test [6] (at 50.0 µM).

`NC1=NC(=O)N2CC12` (configuration not stated): the growth inhibition in test [1] (setting [7]) is 30%; in test [1] (setting [8]), 36%; in test [1] (at 50.0 µM), 48.5%; in test [2] (setting [7]), 13%; in test [2] (setting [8]) it was 7%; in test [2] (at 50.0 µM) it was -9.3%. Also, the growth inhibition in test [3] (setting [7]) is 25%; in test [3] (setting [8]) it was 16%; in test [3] (at 50.0 µM) it was 8.2%; in test [4] (setting [7]), 20%; in test [4] (setting [8]), 15%; in test [4] (at 50.0 µM), 11.4%. Further, the growth inhibition in test [5] (setting [7]) was 21%; in test [5] (setting [8]), 18%; in test [5] (at 50.0 µM), 7%; in test [6] (setting [7]), 29%; in test [6] (setting [8]) it was 52%; in test [6] (at 50.0 µM) it was 6.4%.

(Values after PubChem BioAssay (NCI).)
